esBAF inh – Bmi1 luciferase reporter increase in mESCs, primary screen, esBAF inhibitor project, mouse ES cells, Bmi1 luciferase knock-in, single point; 24 h; 100% = twice the neutral-well signal; reporter increase, % at 12.5 µM; actives 2% (n = 350,000); AID 602393, 2012; in the data active = activation above about 40%; inconclusive = no clear call, values can overlap the other calls;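 also: 0% = median of the plate's neutral control wells and 100% = double that signal; a rise in the Bmi1 reporter signal indicates esBAF inhibition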
Vif imaging – HIV Vif self-association inhibitors, primary screen, imaging, HEK293T, single point | HEK293T cells, Vif self-association by quenched fluorescence, 24 h | inhibition, % at 7.49 µM | actives 0.35% (n = 340,000) | AID 602346, 2012; in the data active = inhibition above about 50%, passing the limit was not always enough; inconclusive = no clear call, values can overlap the other calls; inactive = below about 31%
HSF-1 act – HSF-1 activators, primary screen, NIH3T3-HGL cells, MG132 stress, luminescence, single point. actives 1.7% (n = 300,000). NIH3T3-HGL HSF-1 luciferase reporter, 8 h; 100% = twice DMSO control signal. activation, % at 9 µM;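 active = mean replicate activation of at least 50% with a set share of replicates each reaching 50%; inconclusive = only one of those two conditions met; inactive = mean below 50% and too few replicates reaching it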;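 also: 0% = median of the neutral control wells and 100% = twice that signal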
HSF1 inh – HSF1 inhibitors in luciferase reporter cells, primary screen, cell-based, NIH3T3, luminescence. NIH3T3-HGL HSE-luciferase, MG132-induced, luminescence 8 h; stronger effect = lower value. activity change, negative = inhibition, % at 7.5 µM (by protocol). actives 0.77% (n = 300,000);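 active = more than half of replicate wells show activity change below -50%, luminescence cut by over half; inconclusive = some wells, but at most half, below -50%; inactive = no replicate well below -50%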;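 also: luciferase reports HSF-1 transcriptional activity via heat shock element; 0% = median of DMSO wells and -100% = zero luminescence signal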
Numbers without * were called inactive; ? = inconclusive; . = no result given. Rows were chosen to be rich in hits. Some 3.4% of all compounds tested hit in one or more screens of this group.

SMILES	esBAF inh	Vif imaging	HSF-1 act	HSF1 inh
CCOc1ccc2oc(C(=O)NNC(=O)c3ccccc3O)c(C)c2c1	48*	0	7	7
FC(F)Oc1ccc(N=C2SCC3CCCCN23)cc1 (stereo unspecified)	75*	-2	39	20
CC(C)c1cn(CC[C@H]2CC[C@@H](NS(=O)(=O)c3ccccc3)[C@H](CO)O2)nn1	4	.	.	.
O=C(Nc1ccccc1)N1CCCN(c2ccc(C(F)(F)F)cc2[N+](=O)[O-])CC1	.	0	54*	39
C[C@@H]1CN([C@@H](C)CO)C(=O)c2cc(N(C)C)ccc2O[C@@H](C)CCCCO[C@@H]1CN(C)C(=O)Nc1cccc2ccccc12	-1	.	.	.
CN1C(=O)c2cc(NC(=O)NC3CCCC3)ccc2OC[C@H]2O[C@H](CC(=O)NCC3CC3)CC[C@@H]21	4	.	.	.
Cc1ccc(NC(=O)C2OCCc3ccccc32)cc1C (stereo unspecified)	58*	-5	33	16
CS(=O)(=O)c1ccccc1COC(=O)Nc1ccc(Cl)cc1	10	-2	4	9
CCCNC(=O)C[C@@H]1CC[C@H]2[C@H](COc3ccc(NC(=O)c4ccc(OC)cc4)cc3C(=O)N2C)O1	4	.	.	.
CNC[C@@H]1Oc2ccc(NC(=O)Nc3ccccc3)cc2C(=O)N([C@H](C)CO)C[C@@H]1C	-2	.	.	.
CC(=O)c1ccc(NC(=S)Nc2cccc3ccccc23)cc1	5	17	-72	-67*
CC(=O)C(Cc1ccccc1)NC(=O)CN1CCc2ccccc2C1 (stereo unspecified)	.	-14	16	4
C[C@H]1CN([C@@H](C)CO)C(=O)Cc2cc(NS(=O)(=O)c3ccccc3)ccc2O[C@H]1CN(C)C(=O)NC1CCCCC1	-4	.	.	.
O=C(Nc1ccc2c(c1)Cc1ccccc1-2)c1ccco1	7	-2	56*	32
O=C(NC(=S)NCCc1ccccc1)c1ccccc1	67*	-15	24	14
COCCNC(=O)[C@@H]1[C@@H](CO)[C@@H]2Cn3c(ccc(-c4ccccc4)c3=O)[C@H]1N2C(=O)NC(C)C	3	.	.	.
Cc1ccccc1/[N+]([O-])=C/c1cccs1	-7	-6	95*	50
COc1ccccc1CNC(=O)C[C@@H]1C[C@H]2c3cc(NC(=O)c4cccnc4)ccc3O[C@H]2[C@@H](CO)O1	-1	.	.	.
CC(C)CC#Cc1ccc2c(c1)O[C@H](CN(C)C(=O)C1CCCCC1)[C@@H](C)CN([C@@H](C)CO)S2(=O)=O	-2	.	.	.
Cc1noc(C)c1NC(=O)N(C)C[C@H]1Oc2ncc(C3=CCCC3)cc2C(=O)N([C@@H](C)CO)C[C@H]1C	2	.	.	.
O=C1c2cccc3c([N+](=O)[O-])ccc(c23)C(=O)N1c1nccs1	-17	67*	41	20
O=[N+]([O-])c1cccc(NC(=S)N2CCc3ccccc3C2)c1	58*	-7	46	16
CC(C)c1ccc(NC(=O)C(c2ccccc2)N2CC(=O)Nc3ccccc32)cc1 (stereo unspecified)	66*	2	-47	-33
COc1c(Cl)cc(Cl)cc1/C=C/C(=O)c1ccc(NC(=O)c2cccs2)cc1	-53	-3	115*	76
CN(C)c1ccc(CNc2ccc3c(c2)ncn3C(C)(C)C)cc1	7	14	-62	-54*
SMILES	esBAF inh	Vif imaging	HSF-1 act	HSF1 inh
O=C(C[C@@H]1C=C[C@@H](NC(=O)c2ccc(F)cc2)[C@H](CO)O1)NCc1ccncn1	5	.	.	.
C[C@H]1CCCCO[C@@H](CN(C)S(=O)(=O)c2cccs2)[C@@H](C)CN([C@@H](C)CO)C(=O)c2cc(NS(=O)(=O)c3ccccc3)ccc2O1	-1	.	.	.
CCc1cccc2c(C(=O)COC(=O)c3ccc([N+](=O)[O-])s3)c[nH]c12	.	0	-68	-69*
O=C(N[C@H]1CC[C@@H](CCNC(=O)C2CC2)O[C@@H]1CO)c1ccccn1	4	.	.	.
CN(C)C=Nc1c(Br)cc(Br)c2nonc12	3	70*	10	1
Cc1cc(C)n2nc(-c3ccc(F)cc3)cc2n1	54*	.	.	.
O=C(C[C@@H]1CC[C@@H]2[C@H](COC[C@@H](O)CN2S(=O)(=O)c2ccccc2)O1)NCCN1CCCCC1	6	.	.	.
COc1cccc(S(=O)(=O)Nc2ccc3c(c2)[C@@H]2C[C@@H](CC(=O)NCCc4ccccc4)O[C@H](CO)[C@@H]2O3)c1	21	.	.	.
COc1ccccc1C(=O)N1N=C(c2ccc(NS(C)(=O)=O)cc2)CC1c1cccs1 (stereo unspecified)	4	5	54*	12
CCCN1C[C@H](C)[C@@H](OC)CN(C)C(=O)c2ccc(NC(=O)CC)cc2OC[C@H]1C	1	.	.	.
CC(=O)NCCC1CCCCN1C(=O)c1cc(COc2cc(C)ccc2C)on1 (stereo unspecified)	66*	-4	41	19
Cn1c2ccccc2c(=O)c2ccc(NCc3ccc4c(c3)OCO4)cc21	44*	.	.	.
COc1ccc(-n2nnnc2SCc2nc3ccccc3s2)cc1	71*	26	42	47
NS(=O)(=O)c1ccc(N/N=C/c2ccccc2C(=O)O)c([N+](=O)[O-])c1	.	-5	61*	23
CC(=O)OCc1nc2ccccc2s1	43*	16	2	1
C=C1CCC2C(C)(C)[C@H](O)CC[C@@]2(C)[C@@H]1COc1cc(=O)oc2ccccc12 (stereo partly specified)	-1	1	-6	0
Cc1ccc(NC(=O)c2cc(NC(=O)c3ccccc3C(=O)O)ccc2N2CCCCC2)cc1	.	-5	60*	26
Cc1ccccc1/C=N/NC(=O)c1sccc1C	.	-3	55*	37
CCOc1ccc(Br)cc1CNc1ccc2c(c1)OCCO2	.	14	-63	-56*
COc1ccc(C(=O)OCC(=O)c2c[nH]c3ccccc23)cc1OC	52*	1	.	.
COCC(=O)Nc1ccc2c(c1)C(=O)N(C)C[C@@H](OC)[C@H](C)CN(C(=O)Cc1ccccn1)[C@H](C)CO2	-4	.	.	.
CO[C@H]1CN(C)C(=O)c2cc(NC(=O)C3CC3)ccc2OC[C@H](C)N(C(=O)c2ccccn2)C[C@@H]1C	-1	.	.	.
O=C(N[C@H]1CC[C@@H](CCn2cc(-c3ccccn3)nn2)O[C@@H]1CO)c1ccccc1	-8	.	.	.
COc1ccccc1S(=O)(=O)N[C@H]1C=C[C@H](CC(=O)NCc2cc(F)cc(F)c2)O[C@@H]1CO	-1	.	.	.
Cc1noc(C)c1NC(=O)N(C)C[C@@H]1Oc2ccc(NC(=O)Cc3cn(C)c4ccccc34)cc2C(=O)N([C@@H](C)CO)C[C@H]1C	-2	.	.	.
CC(C)C(=O)Nc1ccc(-c2nnc(-c3ccccc3)o2)cc1	-7	-2	7	-7
CC(C)(C)C(=O)[C@H]1[C@H](c2ccccc2)[C@@]2(N=C(c3ccccc3)OC2=O)C2c3ccccc3C=NN21 (stereo partly specified)	47*	13	20	12
C#CCOCCOCCOCCNc1nc(N2CCN(C(=O)CCCCCCCCCCNC(=O)[C@H]([C@@H](C)CC)n3cc(CCCCN=C(N)N)nn3)CC2)nc(N2CCN(C(=O)CCCCCCCCCCNC(=O)[C@H](CO)n3cc(CCCCCN)nn3)CC2)n1	0	21	.	.
CCOC(=O)c1c(NC(=O)CSc2nnc(CNc3ccc(Cl)cc3)o2)sc(C)c1C	-8	-9	67*	38
O=C(Nc1ccc(C2SCCS2)cc1)c1ccccc1	.	1	54*	31
